# According to PubChem BioAssay (NCI):
# About 83,000 compounds went through this panel and 20% of them were active in at least one assay; those are over-represented in the sample as a whole.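 How to read the values: 0–100, growth inhibition (40 = 60% inhibited); 0, no net growth; -100 to 0, cell death (-40 = 40% of starting cells died; -100 = all dead).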 A number with no mark means an inactive call. The source made the active and inactive calls. The calls were made as follows: active = growth percent below 10; inactive = the rest.
# Experiments:
# Assay in all cases: NCI-60 one-dose screen, 48 h (100 = growth as untreated, 0 = no growth, -100 = all killed)
# Details in all cases: 10 µM unless noted
# [1] = system: NCI-H23 lung
# [2] = system: NCI-H226 lung
# [3] = system: NCI-H322M lung
# [4] = system: HOP-62 NSCLC
# [5] = system: NCI-H460 lung
# [6] = system: HOP-92 NSCLC
# [7] = system: NCI-H522 lung
# [8] = system: A549/ATCC NSCLC
# [9] = system: 786-0 renal
# [10] = system: COLO 205 colon
# [11] = system: DU-145 prostate
# [12] = system: K-562 leukemia
# [13] = system: MALME-3M melanoma
# [14] = system: MDA-MB-231 breast
# [15] = system: RXF 393 renal
# [16] = system: SF-268 CNS
# [17] = system: SF-295 CNS
# [18] = system: SF-539 CNS
# [19] = system: UACC-257 melanoma
# [20] = system: M14 melanoma
SMILES,growth [1],growth [2],growth [3],growth [4],growth [5],growth [6],growth [7],growth [8],growth [9],growth [10],growth [11],growth [12],growth [13],growth [14],growth [15],growth [16],growth [17],growth [18],growth [19],growth [20]
COc1ccc(-c2nc(SCC(=O)Nc3ccc(C(C)=O)cc3)[nH]c(=O)c2C#N)cc1,97.2%,91%,101%,101%,111%,98.3%,67.9%,85.3%,94.7%,115%,106%,98.8%,103%,95.2%,108%,101%,95.1%,97.6%,84.7%,87.6%
Cc1ccncc1C(=O)O,92.7%,101%,101%,113%,99.6%,88.4%,128%,90.1%,103%,128%,101%,116%,96.2%,101%,118%,94.8%,99.8%,94.4%,102%,100%
Nc1ncnc2nc(Br)[nH]c12,92.7%,85.9%,108%,98%,106%,94.7%,85.9%,77.1%,95.1%,103%,102%,89.6%,100%,99.8%,103%,98.3%,102%,103%,87.7%,92.1%
CC1(C)C=CC[C@]2(C)[C@H]3CC[C@@H]4[C@H]5[C@H](C(=O)/C=C/c6cccnc6)CC[C@]5(CO)CC[C@@]4(C)[C@]3(C)CC[C@@H]12,-60% (active),-54.1% (active),9.88% (active),-81.3% (active),-62.4% (active),-92.7% (active),-73.7% (active),-41.5% (active),-59.8% (active),-71.9% (active),-94.2% (active),-29.3% (active),-85% (active),-77.6% (active),-86.7% (active),-57.6% (active),-91.4% (active),-96.2% (active),-49.7% (active),-74.4% (active)
Brc1ccc2c(c1)c(-c1nc(-c3c[nH]c4ncccc34)cs1)cn2CCCN1CCCCC1,22.4%,71.2%,39.1%,-66.7% (active),-67.7% (active),31.7%,-3.42% (active),-69.6% (active),-74.8% (active),-77.4% (active),-44.4% (active),-64.4% (active),-45.9% (active),-43.3% (active),23.6%,7.71% (active),27.3%,-77.6% (active),66.1%,-81.4% (active)
CC(=O)Cc1nsc(NC(=O)c2ccoc2COc2ccccc2)n1,95.2%,105%,94.3%,107%,107%,90.1%,94.1%,99.3%,98.7%,121%,106%,90.6%,96.8%,95%,113%,96.3%,98.6%,91.6%,93.2%,95.4%
Cc1csc(-c2ccc3c(c2)COC3(CCCN(C)C)c2ccc(F)cc2)c1 (stereo not given),88.9%,95.8%,77%,-64.4% (active),-45.7% (active),34.3%,-38.8% (active),31.3%,61.8%,-69.1% (active),42.8%,-19.9% (active),-71.9% (active),44.3%,43.5%,57.2%,73.7%,73.9%,-57.7% (active),-70.3% (active)
C=C(C)[C@@H]1CC[C@]2(C(=O)O)CC[C@]3(C)[C@H](CC[C@@H]4[C@@]5(C)C/C(=C/c6ccc(OC)cc6)C(=O)C(C)(C)[C@@H]5CC[C@]43C)[C@@H]12,8.25% (active),25%,30.4%,23.8%,1.81% (active),18.9%,12.7%,16.8%,25.1%,2.57% (active),34.4%,15.6%,42.2%,32.4%,43.9%,38.8%,11.9%,22.1%,31.1%,25.3%
O=C1OC(c2ccc(Cl)c(Cl)c2)=C/C1=C/c1cccc([N+](=O)[O-])c1,88.1%,86.3%,102%,94.2%,102%,94.3%,90.9%,97.4%,105%,108%,109%,99%,101%,108%,96.4%,97.9%,101%,103%,103%,106%
COc1cnc2c(c1)C(=O)c1c-2n(CCCNC2=NCCS2)c(=O)c2cc([N+](=O)[O-])ccc12,-47.1% (active),8.43% (active),-19.6% (active),-59.6% (active),-81.9% (active),24.9%,22.8%,-77.2% (active),-93% (active),-67.1% (active),-74.7% (active),-14.9% (active),-60.6% (active),-58.4% (active),-2.16% (active),-39.4% (active),11.7%,-66.5% (active),35.4%,-73.5% (active)
CC(=O)c1c(C)[nH]c(-c2nc3ccc(N4CCN(C)CC4)cc3[nH]2)c1-c1ccc(OCC2CCOCC2)cc1,36.6%,44.4%,41.1%,24.7%,49.6%,37%,37.6%,33.2%,35.6%,3.57% (active),63.4%,22.4%,20.7%,37.4%,31.1%,54.3%,43.3%,40.2%,30.8%,34.5%
COc1cc2nc(Cl)nc(Nc3cccc(C(=O)/C=C/c4ccc(Br)cc4)c3)c2cc1OC,96.6%,83%,95.1%,98%,104%,83.6%,84.3%,85.1%,87%,101%,97.6%,35.9%,105%,78%,85.1%,94.5%,86.1%,82.2%,107%,89.8%
Cc1ccc(/C=C(\C#N)c2cc3ccccc3n2C)cc1,24.6%,57.6%,58.7%,47.1%,11%,90.5%,31.3%,31.2%,49.9%,3.21% (active),25.5%,14.7%,59.8%,18.7%,20.6%,64.4%,9.43% (active),8.03% (active),89.6%,14%
CC(C)C[C@@H](NC(=O)[C@@H](Cc1ccccc1)NC(=O)c1cnccn1)B1O[C@H]2[C@H](O)[C@@H](C(=O)NCCCC[C@@H]3NC(=O)[C@@H](Cc4ccccc4)NC(=O)[C@H](CC(=O)O)NC(=O)CNC(=O)[C@H](CCCN=C(N)N)NC3=O)O[C@@H](CN)[C@H]2O1,-29.2% (active),-45.8% (active),6.41% (active),-50.5% (active),-44.6% (active),-70.4% (active),-67.9% (active),-55.2% (active),-12.8% (active),-81.1% (active),-8.32% (active),2.76% (active),-20.6% (active),-9.73% (active),-85.9% (active),-37.1% (active),-73.5% (active),-31.9% (active),-28% (active),-0.783% (active)
N#C/C(=C\c1ccc(-c2ccc(Br)cc2)o1)c1nc(-c2ccco2)cs1,89.4%,88.2%,85%,95.7%,91.4%,86.3%,93.2%,98.3%,98.8%,102%,101%,97.9%,97.7%,76%,101%,101%,91.2%,90.8%,102%,89.2%
